System: HeLa
Test: nuclear count per well, robust Z-score vs DMSO; higher = more cells (less toxicity)
Conditions: 10 µM; 6 h
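Further: Hoechst-stained nuclei counted by automated confocal imaging of four fields per well in 384-well plates, with the robust Z-score based on the per-plate DMSO median and robust SD.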

Row | Structure (SMILES) | nuclear count per well
1 | C[C@H](N)C(=O)N[C@@H](C)C(=O)N[C@@H](Cc1ccccc1)C(=O)CCl | -0.353
2 | C=C(C)[C@H]1Cc2c(ccc3c2O[C@@H]2COc4cc(OC)c(OC)cc4[C@@H]2C3=O)O1 [Rotenone] | -2.82
3 | CCOC(=O)CN1C(=O)CC(C[C@@H](O)C2C[C@@H](C)C[C@H](C)C2=O)CC1=O (stereo not given in full) [Cycloheximide-N-ethylethanoate] | -0.108
4 | CCCCC/C=C\CC1OC1CCCCCCCC(=O)O (stereo not given) [Leukotoxin A (9,10-EODE)] | -0.0952
5 | NCC1(CC(=O)O)CCCCC1 [Gabapentin] | 0.315
6 | C[C@@H]1C[C@@H]([C@H](O)CC2CC(=O)NC(=O)C2)C(=O)[C@@H](C)C1 [Cycloheximide] | -3.22
7 | C[N+]1(C)CCCC(OC(=O)C(O)(c2ccccc2)c2ccccc2)C1 (stereo not given) [Mepenzolate Bromide] | -0.188
8 | COc1cc2c(c3oc(=O)c4c(c13)CCOC4=O)[C@@H]1C=CO[C@@H]1O2 [Aflatoxin G1] | 0.375
9 | CO[C@H](C/C=C\C=C\CC/C=C/C[C@H](C)/C=C/C(=C\C(=O)O)CC(=O)O)/C(C)=C\C=C(/C)C(=O)O [Bongkrekic acid] | -1.5
10 | Oc1ccc2c3c1O[C@H]1[C@@H](O)CC[C@@]4(O)[C@@H](C2)N(CC2CCC2)CC[C@]314 | -1.43

Reference: the supplement of paper PMC9844399
